Bioassay records: PubChem BioAssay, several laboratories
Most compounds without a hit are left out; they make up all but 3.9% or so of the library.
3CLpro inhibitor = SARS-CoV 3CLpro protease inhibition; recombinant SARS-CoV 3CLpro, quenched FRET peptide cleavage; actives 0.14% (n = 290,000); P0C6X7; inhibition, % at 6 µM; in the data active means inhibition above about 12%
Anthrax LF prot = anthrax lethal factor protease inhibition. actives 0.12% (n = 360,000). inhibition, % at 10 µM. AID 588501. multiplex microsphere protease cleavage assay, LF. P15917
Target sequence (P15917 whole entry, looked up): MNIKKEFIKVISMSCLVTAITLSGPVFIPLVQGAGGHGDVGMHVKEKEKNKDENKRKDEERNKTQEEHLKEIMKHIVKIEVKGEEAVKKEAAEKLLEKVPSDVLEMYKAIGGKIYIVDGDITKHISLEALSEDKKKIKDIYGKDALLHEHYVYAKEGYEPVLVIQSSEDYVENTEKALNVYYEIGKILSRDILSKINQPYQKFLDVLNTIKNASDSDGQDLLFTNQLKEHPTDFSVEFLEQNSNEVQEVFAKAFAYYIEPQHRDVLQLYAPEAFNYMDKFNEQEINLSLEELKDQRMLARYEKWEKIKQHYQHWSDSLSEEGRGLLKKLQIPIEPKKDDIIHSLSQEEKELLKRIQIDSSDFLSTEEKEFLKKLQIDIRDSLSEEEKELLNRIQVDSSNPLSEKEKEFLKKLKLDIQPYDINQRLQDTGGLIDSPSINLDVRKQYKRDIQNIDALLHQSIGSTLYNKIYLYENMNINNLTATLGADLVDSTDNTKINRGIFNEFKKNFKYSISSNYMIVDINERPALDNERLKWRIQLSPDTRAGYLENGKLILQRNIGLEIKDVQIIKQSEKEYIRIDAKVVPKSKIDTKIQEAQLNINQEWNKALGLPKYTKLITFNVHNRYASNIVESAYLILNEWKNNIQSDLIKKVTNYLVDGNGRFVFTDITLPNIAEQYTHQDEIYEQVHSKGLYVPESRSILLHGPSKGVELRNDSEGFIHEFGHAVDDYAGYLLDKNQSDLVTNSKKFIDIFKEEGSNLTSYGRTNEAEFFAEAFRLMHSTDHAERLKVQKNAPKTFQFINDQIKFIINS
BoNT-A LC inh2 = inhibitors of Botulinum neurotoxin A light chain protease; inhibition, % at 10 µM; multiplex microsphere protease substrate cleavage, flow cytometry; actives 0.17% (n = 360,000)
BoNT-F LC inh = blocks Botulinum neurotoxin F light chain protease; Multiplex microsphere protease cleavage assay, flow cytometry; inhibition, % at 10 µM; AID 588497; actives 0.22% (n = 360,000); in the data active means inhibition above about 35%, passing the limit was not always enough; inconclusive means no clear call, values can overlap the other calls
Autofluor counter = compound fluorescence in toxin protease inhibitor counterscreen | compound autofluorescence counterscreen, microsphere flow cytometry; hits give high values | fluorescence intensity (no concentration beside the values) | actives 3.1% (n = 360,000) | AID 624483; in the data active means fluorescence intensity above about 16000; inconclusive means no clear call, values can overlap the other calls
CCHFV vOTU inh = CCHFV vOTU protease inhibition; Pep-AMC fluorescence; inhibition, % at 11.5 µM; actives 0.55% (n = 370,000); AID 651958; in the data active means inhibition above about 30%
Numbers stand for hits; . = inactive; ? = inconclusive; / = no result given. Unless noted, no stated cut-off is given here; in the data, active means inhibition above about 30%; inconclusive means no clear call, values can overlap the other calls; inactive means below that.

SMILES | 3CLpro inhibitor | Anthrax LF prot | BoNT-A LC inh2 | BoNT-F LC inh | Autofluor counter | CCHFV vOTU inh
O=C(c1cc(-c2ccc(Br)cc2)on1)N1CCc2ccccc2C1 | . | . | . | . | . | .
COc1ccc(C2C3=C(CC(C)(C)CC3=O)Nc3c2c(=O)[nH]c(=O)n3Cc2ccccc2)cc1OC (stereo not drawn) | . | . | . | . | 23655 | .
CN(C)c1cccc(NC(=O)C2Cc3c(-c4cccnc4)ccnc3O2)c1 (stereo not drawn) | / | . | . | . | . | .
CCN(CC)C(=O)CC[C@@H]1CC[C@]2(CCCN(Cc3nccs3)C2)O1 | / | / | / | / | / | .
COc1cccc(CSc2nnc(C(F)(F)F)n2Cc2ccc(F)cc2)c1 | . | . | . | . | 22093 | .
CC1(C(=O)NC2CCCCCC2)CCC(=O)N1Cc1ccc2c(c1)OCO2 (stereo not drawn) | . | . | . | . | 16292 | .
COC(=O)Cc1c(C)c2ccc(OCc3nn[nH]n3)c(C)c2oc1=O | . | . | . | . | 21317 | .
CC1(C)NC(=O)N(CC(=O)Nc2nc(-c3ccc(F)cc3)cs2)C1=O | . | . | . | . | 18087 | .
Cc1cccc2cc(-c3ccccc3)c(-c3ccccc3)c[n+]12 | . | . | 38 | . | . | .
Cc1cc(NC(=O)c2ccc(C)c(C)c2)no1 | . | . | . | ? | . | .
Cc1cc(OC(=O)CCCNC(=O)OC(C)(C)C)c2c3c(c(=O)oc2c1)CCC3 | . | . | . | . | . | .
Cc1ccc(-c2n[nH]c(=O)c3ccccc23)cc1S(=O)(=O)Nc1ccc(F)cc1 | . | . | . | . | . | .
CCn1c(=O)cc(SCC(=O)NCCN2CCN(Cc3ccccc3)CC2)c2ccccc21 | . | . | ? | . | 22769 | .
CCc1ccc(N(CC(=O)NCc2ccc3c(c2)OCO3)C(=O)c2csnn2)cc1 | . | . | . | . | . | .
CCOC(=O)C(C)(C)Sc1ncnc2nc[nH]c12 | . | . | ? | . | 23381 | .
COC(=O)c1c[nH]c(=S)n1Cc1ccccc1 | / | . | . | . | . | .
C=CCNC(=O)c1oc2ccc(S(=O)(=O)N(CC)CC)cc2c1C | . | . | . | . | 24786 | .
CCOC(=O)c1cc(NC(=O)N(CC)CC)c(C)nc1C | . | . | . | . | 24580 | .
CCCCc1c(-c2ccccc2OC)ncn1Cc1cc(F)cc(F)c1 | / | / | / | / | / | .
Cc1ccc(NC(=O)Cc2cccc(OC(F)(F)F)c2)c(S(=O)(=O)N2CCOCC2)c1 | / | / | / | / | / | .
O=C(CCl)Nc1ccc(Oc2cnc3ccccc3n2)cc1 | . | . | . | . | 21837 | .
Cc1ccc(=O)n(C(C(=O)NCc2ccco2)C(=O)c2ccc(F)cc2)c1 (stereo not drawn) | . | . | . | . | 22339 | .
NS(=O)(=O)c1ccc(N=Nc2c(O)[nH]c(=S)[nH]c2=O)cc1 | . | . | . | . | . | .
Cc1cc(C(=O)N2CCN(C/C=C/c3ccccc3)CC2)no1 | . | . | . | . | 19463 | .
C(=C\c1ccccc1)/CN1CCN(c2ncnc3c2oc2ccccc23)CC1 | . | . | ? | . | 17552 | .
SMILES | 3CLpro inhibitor | Anthrax LF prot | BoNT-A LC inh2 | BoNT-F LC inh | Autofluor counter | CCHFV vOTU inh
CC(Oc1ccccc1Cl)C(=O)/C=C/N(C)C (stereo not drawn) | . | . | . | . | 20970 | .
Cc1cc(-n2c(=O)c(C#N)cc3c(=O)n4ccccc4nc32)no1 | . | . | . | . | . | .
Cc1ccc(S(=O)(=O)Cc2ccc(C(=O)NCc3ccc4c(c3)OCO4)o2)cc1 | . | . | ? | . | 22168 | .
COc1ccccc1NC(=O)Nc1c(C)n(C)n(-c2ccccc2)c1=O | . | . | ? | . | 21129 | .
O=C(c1ccco1)N1CCC(Oc2cccnc2)CC1 | / | / | / | / | / | .
CCOc1ccc(CC(=O)Nc2ccc(NC(=O)c3ccco3)cc2)cc1OCC | . | . | . | . | . | .
CSCCC(NC(=O)c1ccccc1Br)C(=O)N1CCCCCCC1 (stereo not drawn) | / | . | . | . | . | .
CCOC(=O)C1=C(C)N(C[C@@H]2CC[C@@H](Cc3ccc(-c4ccccc4)cc3)O2)C(=O)NC1c1ccc(SCc2ccco2)c([N+](=O)[O-])c1 (stereo partly drawn) | / | . | . | . | . | .
C=COCCNC(=O)C1CC(=O)N(c2ccc(C)cc2)C1 (stereo not drawn) | . | . | . | . | 24393 | .
Cc1noc(C)c1S(=O)(=O)Nc1ccc2c(c1)C(=O)N([C@@H](C)CO)C[C@H](C)[C@@H](CN(C)Cc1ccc(C(F)(F)F)cc1)OCCCC[C@H](C)O2 | / | . | . | . | . | .
CCc1c(C)nc2ncnn2c1N1CCC(C(=O)N2CCN(c3ccc(F)cc3)CC2)CC1 | . | . | ? | . | 24650 | .
COC(=O)C1C(c2ccccc2)C(C(=O)N2CCOCC2)C1c1ccccc1 (stereo not drawn) | . | . | ? | . | 22025 | .
O=S1(=O)c2ccc(N3CC[C@H](O)C3)cc2OCCCN1C1CC1 | / | / | / | / | / | .
COc1ccc(NC(=O)N/C=C/c2ccccc2)cc1 | . | . | . | . | . | .
C[C@H](O)[C@@H]1C(=O)N2CCc3c([nH]c4c(-c5ccc6c(c5)OCO6)cccc34)[C@@H]2C[C@@H]1N(C)C(=O)OCc1ccccc1 | / | / | / | / | / | .
COC(=O)[C@H](CCSC)NC(=O)NCCc1ccc(F)cc1 | . | . | . | . | 23311 | .
CC(=O)N1CCN(S(=O)(=O)c2ccc3c(c2)oc(=O)n3C)CC1 | / | / | / | / | / | .
C[C@H]1CN([C@@H](C)CO)C(=O)CCCn2nncc2CO[C@H]1CN(C)C(=O)c1cc(-c2ccccc2)on1 | / | . | . | . | . | .
COc1ccc2c(=O)cc(-c3ccccc3F)oc2c1 | . | . | . | 46.1 | . | .
CCn1ncc(C(=O)Nc2cc(C)on2)c1C | . | . | . | . | 21849 | .
COc1cc(-c2noc(-c3cccs3)n2)cc(OC)c1OC | . | . | ? | . | 20254 | .
COC(=O)[C@]12C[C@H](CC(=O)NCCCCc3ccccc3)C(=O)N(CCc3ccc(OC)c(OC)c3)C1=C[C@H](C(C)C)O[C@@H]2C1CC1 | / | / | / | / | / | .
O=C(CSc1ncn[nH]1)Nc1ccccc1-c1ccccc1 | . | . | . | . | . | .
C=CCn1c(CCNC(=O)c2cccs2)nnc1SCC(=O)c1cccc([N+](=O)[O-])c1 | . | . | . | . | . | .
CCOC(=O)c1ccc(NC(=O)CCn2nnc3ccccc32)cc1 | . | . | . | . | . | .
SMILES | 3CLpro inhibitor | Anthrax LF prot | BoNT-A LC inh2 | BoNT-F LC inh | Autofluor counter | CCHFV vOTU inh
Cc1ccc(C(=O)Nc2nc3ccccc3s2)s1 | . | . | . | . | 22825 | .
Cc1c(C)c2ccc(O[C@@H]3O[C@H](CO)[C@H](O)[C@H](O)[C@H]3O)c(C)c2oc1=O | . | . | . | . | . | .
O=C(CCl)NCc1c(Cl)cccc1-n1cccc1 | . | . | . | . | 22575 | .
O=C(Nc1ccc2c(c1)OCCO2)c1c(F)cccc1F | . | . | ? | . | 20165 | /
CC(C)(C)c1cc(C(=O)NCc2ccco2)ccn1 | . | . | . | . | 24501 | .
COc1ccc(N2C(=O)CSC2c2ccc3c(c2)OCO3)c(OC)c1 (stereo not drawn) | . | . | . | . | . | .
